Screens (PubChem BioAssay)
HCV inh: inhibitors of hepatitis C virus infection. Huh7.5.1 HCVcc-Cre infection, luciferase reporter, 44 h. Potency, µM (highest dose often 41.8 µM), inactives show top-dose activity change, negative = inhibition, hits mostly inhibitors. AID 651820. hit rate 3.4% among 340,000; active means well fitted inhibition curve with a large enough effect; inconclusive means small, poorly fitted or top-dose-only effect, or another doubt; inactive means no such curve, though single readings can be large or run the other way; further: potency means the concentration at half of the fitted maximal effect
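Seed cells (1,000/well) for 4 h; treat with compound and infect with HCVcc-Cre, moi about 0.5. Incubate 44 h, then detect luciferase activity.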
Lassa entry inh: inhibitors of Lassa virus binding or cell entry | Potency, µM (highest dose often 37.9 µM), for the others: at the highest dose activity change, negative = inhibition, actives largely listed as inhibitors | Lassa virus pseudotype entry inhibition, cell reporter | hit rate 1.2% among 300,000; calls by dose curve; tested in HEK293 cells; further: potency means the concentration at half of the fitted maximal effect; nearly all actives have a fitted effect of over 50% in size
MARV entry inh: blocks Marburg virus binding to or entry into cells; Potency, µM (titrated, usually from 37.8 µM), without a hit: at the highest dose activity change, negative = inhibition, actives largely listed as inhibitors; AID 540276; hit rate 1.8% among 300,000; Marburg virus pseudotyped entry inhibition, cell reporter; calls by dose curve; tested in HEK293 cells; further: potency means the concentration at half of the fitted maximal effect
HCMV inh: human cytomegalovirus inhibition. HFF cells, HCMV-luciferase reporter, 72 h; active compounds read low. activity change, negative = inhibition, % at 57.5 µM. hit rate 4.5% among 410,000; in the data active means activity change below about -60%; inconclusive means no clear call, values can overlap the other calls; inactive means above about -39%
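Steps: HFFs plated, 16 h 37C; compounds added; HCMV-luciferase added to MOI 1 PFU/cell; 72 h 37C; OneGlo reagent, 5 min room temperature; luminescence read, normalized to controls.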
FMDV antiviral: antivirals against foot and mouth disease virus. FMDV antiviral cell-based qHTS. Potency, µM (highest dose often 57.9 µM), inactives show top-dose activity change, negative = inhibition, usual class: inhibitors. hit rate 1.2% among 410,000. AID 1159524; calls by dose curve; tested in HEK293T cells; further: read-out not given here; potency means the concentration at half of the fitted maximal effect; nearly all actives have a fitted effect of over 45% in size
Active calls of the source: *; u = inconclusive; x = no result shown; ! = not active in a repeat; [ ] = remark or other dose. A selection: hits, their analogues and other compounds. The true share with any hit is near 7.9%. On the % scale 0 is the no-effect control and ±100 the full control effect.

SMILES	HCV inh	Lassa entry inh	MARV entry inh	HCMV inh	FMDV antiviral
CN1CCN(C2(CNC(=O)c3ccc(C(C)(C)C)cc3)CCCCC2)CC1	x	6%[46.1 µM]	u	u	-13%
O=C(Nc1nnc(-c2ccccc2SCc2ccccc2F)s1)Nc1ccccc1F	25%	1%	u	-61*	1%
O=[N+]([O-])c1ccc(N/N=C2\CC3CC=CC23)c([N+](=O)[O-])c1 (stereo unspecified)	11µM*	-16%	0%[46.1 µM]	27	u
O=C(O)c1cccc(-n2cnc3cccnc32)c1	x	u	18%[46.1 µM]	-14	-21%
COc1ccc(NC(=O)C2=C(C)Nc3ncnn3C2c2ccc(O)cc2)cc1 (stereo unspecified)	x	-14%[46.1 µM]	x	7	5%
Clc1ncnc2scc(-c3ccccc3)c12	3%	-3%	-18%	13	x
COc1ccc(CN2CCCC(c3nc(-c4ccncc4)ncc3-c3ccccc3C)C2)c(OC)c1 (stereo unspecified)	x	x	x	x	-8%
CC(=O)c1ccccc1-c1ccc2c(c1)CC(CNC(=O)c1cc(C)on1)O2 (stereo unspecified)	x	x	x	x	-26%
CN(CCCCCC(=O)/C=N\O)Cc1ccccc1	x	x	0%	x	x
Cc1c(C(=O)NCc2ccc(OC(C)C)cc2)sc2ncnc(N(C)C3CCCCC3)c12	x	-13%[46.1 µM]	x	-3	-25%
OCc1cn(-c2ccccc2)nc1-c1ccc2c(c1)OCCO2	11µM*	u	u	81	-19%
O=C(Nc1ccc(OCc2cc(=O)n3c4c(sc3n2)CCCC4)cc1)c1ccccc1	x	1%[46.1 µM]	3%[46.1 µM]	-105*	-4%
O=c1sc2ccccc2n1COc1ccc(Cl)cc1	-19%	5%	20%	-23	15%
O=C(CSc1nccn1C1CCCC1)Nc1ccccc1	x	u	x	-24	27%
CCN(CC)c1ccc(/C=C/c2cc(-c3ccccc3)c3ccccc3n2)cc1	14µM*	x	x	-38	-35%
Cc1nc(C)c(-c2ccc(SCC(=O)Nc3ccc(Br)cc3)nn2)s1	x	u	x	-69*	-17%
O=C(NC1CCN(Cc2ccccc2)CC1)C1CCN(S(=O)(=O)c2cccc3cccnc23)CC1	u	x	x	-6	u
CCCc1cc(=O)[nH]c2nnc(SCC(=O)Nc3cccc(C)c3)n12	x	u	x	u	-12%
COc1cccc(-c2nc(CS(=O)(=O)CC(=O)Nc3ccc(C(C)=O)cc3)c(C)o2)c1	11µM*	x	x	10	-18%
Cc1cc(NC(=O)CCN2C(=O)c3ccccc3C2=O)no1	8%	4%	4%	11	-19%
Cc1ccc(OCCCCn2c(CO)nc3ccccc32)cc1	-13%	-1%[46.1 µM]	u	-65*	0%
Cc1oc2c(c(C)cc3oc(=O)c(CC(=O)NCCc4ccc(Cl)cc4)c(C)c32)c1C	x	9%[46.1 µM]	7%[46.1 µM]	-23	-10%
Cc1cnc(SCC2CCCO2)nc1C1CCCN(Cc2nc(-c3ccccc3)cs2)C1 (stereo unspecified)	x	x	x	x	-16%
CN1CCN(c2ncc3nc(-c4ccc(Cl)cc4)c(=O)n(C)c3n2)CC1	x	x	x	x	6%
Cc1ccc(-n2c(CCC(=O)O)ccc2-c2cccs2)cc1Cl	x	26%[46.1 µM]	u	21	-20%
SMILES	HCV inh	Lassa entry inh	MARV entry inh	HCMV inh	FMDV antiviral
Oc1ccc(-c2n[nH]c(C(F)(F)F)c2-c2ccccc2)c(O)c1	5.6µM*	u	u	-82*	20µM*
Clc1ccccc1Cc1cn2cc(-c3ccccc3)nc2s1	x	u	u	76	-20%
Cc1ccc(C(=O)N(Cc2cc3ccc(F)cc3nc2N2CCC(O)CC2)CC2CCCO2)cc1 (stereo unspecified)	x	x	x	x	-6%
COc1ccc(OC)c(NC(=S)N2CCN(c3ccccn3)CC2)c1	23%	u	-2%[46.1 µM]	-28	15%
CCOC(=O)c1cc(-c2ccc(C)cc2)n(CCC(=O)Nc2cc(Cl)ccc2C)c1C	x	x	u	7	-1%
CCc1ccc(-n2c(=O)c3sc4ccccc4c3n(CC(=O)NCc3ccccc3)c2=O)cc1	x	u	9%[46.1 µM]	-5	-16%
COc1ccc(OC)c(NC(=O)c2nc(S(=O)(=O)Cc3ccc(F)cc3)ncc2Cl)c1	x	u	u	-97*	22µM*
S=C(NCCC(c1ccccc1)c1ccccc1)Nc1cccc(Cl)c1	u	-28%	-4%	-34	34%
CCc1ccccc1NC(=O)Cn1c(=O)ccc2cc(S(=O)(=O)N3CCC(C)CC3)ccc21	x	-14%[46.1 µM]	x	-5	-10%
Nc1ccc(-c2nc3c(Cl)cc(N)cc3[nH]2)cc1	u	11µM*	u	u	4µM*
COc1cccc(N2CCN(C(=O)c3ccc(CS(=O)c4ccccc4Cl)o3)CC2)c1 (stereo unspecified)	u	x	x	-96*	-9%
O=C(NCCc1ccccc1)c1cccc(NC(=O)C2CC2)c1	0.56µM*	u	x	103	64%
COc1ccc(C(=O)NNC(=O)CSc2nnnn2-c2cc(OC)cc(OC)c2)cc1	11µM*	12%	15%	8	-1%
CC1(C)S[C@@H]2[C@H](NC(=O)[C@H](N)c3ccccc3)C(=O)N2[C@H]1C(=O)O	-15%[8.37 µM]	-2%	10%	-60*!	-6%
Cc1nnc(SCC(=O)Nc2sc3c(c2C(=O)c2ccccc2)CCCC3)s1	u	-11%	18%	-62*	-9%
CCC1(C2CCN(Cc3cc4ccccc4o3)CC2)NC(=O)N(CC2COc3ccccc3O2)C1=O (stereo unspecified)	x	x	x	x	-25%
CC(C)CN(CCCNC(=O)c1cc(=O)[nH]c2ccc(S(=O)(=O)N3CCCC3)cc12)CC(C)C	x	9%[46.1 µM]	x	-68*	-14%
COc1ccccc1N1CCN(C(=O)c2cnc(N3CCOCC3)c3ccccc23)CC1	x	u	x	-11	-25%
CCOC(=O)c1cnc(SCC(=O)Nc2ccc(N3CCOCC3)c(Cl)c2)nc1N	1%	1%	-9%	33	-7%
Cc1ccc(C#CC[N+]2(CC#Cc3ccc(C)cc3)CCCCC2)cc1	u	x	-1%	-101*	u
CCOC(=O)c1cc(S(=O)(=O)Nc2ccc(C)cc2Cl)[nH]n1	x	-3%[46.1 µM]	x	-12	-9%
COc1ccc(OCC(=O)Nc2cccc(-c3nc4ccccc4s3)c2C)cc1	x	-24%[46.1 µM]	-18%[46.1 µM]	-26	u
